Shn3 inh set2 = inhibitors of Schnurri-3 3'UTR reporter in osteoblasts; Clone20 osteoblast Shn3 3'UTR firefly luciferase, 24 h; inhibition, % at 12.5 µM; actives 0.52% (n = 360,000); AID 588674;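 active = mean inhibition of at least 75% with every replicate also reaching 75%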
MITF TRPM1 inh = reduces MITF-dependent TRPM1 promoter luciferase signal | SK-MEL-5 TRPM1 promoter luciferase, 24 h | actives 0.83% (n = 330,000) | AID 488899 | inhibition, % at 12.5 µM;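 active = mean inhibition across replicates of 60% or more, whatever share of single replicates reaches that level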
KKLEB tox = reduces viability of KKLEB cystic fibrosis airway cells; KKLEB CF airway cells viability, ATPlite luminescence, overnight; stronger effect = lower value; cells stimulated with P. aeruginosa culture filtrate; activity change (cytotoxicity), % at 5 µM; AID 602141; actives 0.36% (n = 360,000);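 active = corrected activity change at or below -50% at 5 µM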
HIF-2a block = HIF-2a inhibition; 786-0 RCC cells HIF-2a reporter, luciferase luminescence, overnight; inhibition, % at 18.8 µM; actives 0.72% (n = 360,000); AID 624352;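 active = inhibition of the luminescence signal of 40% or more relative to plate controls, in a single-dose primary screen at 18.75 µM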
Peg3 promoter = inhibitors of Peg3 promoter. HeLa PEG-Prom luciferase reporter, luminescence, overnight. inhibition, % at 20 µM. actives 1.7% (n = 360,000). AID 588405;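 active = inhibition of at least 50% at 20 µM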
CF NFkB inh = blocks PAF-induced NF-kB reporter in cystic fibrosis cells | KKLEB NF-kB-GFP reporter, GFP fluorescence overnight | AID 588850 | actives 0.86% (n = 360,000) | inhibition, % at 5 µM;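 active = at least 50% inhibition at 5 µM, scaled per plate between neutral and stimulator controls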;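 note: PAF is a Pseudomonas aeruginosa culture filtrate used as stimulus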
Large screens that a line does not name were inactive. Hits are enriched below; roughly 2.8% of the tested compounds scored in any of these assays.

COc1ccc(CC(N)c2csc(NC(=O)c3ccccc3OC)n2)cc1 (configuration not stated)	none (no result: MITF TRPM1 inh)
C=CC[C@H](CC(=O)N(CCO)Cc1ccccc1)C(=O)N[C@H](COC(=O)[C@@H](CC=C)Cc1ccc(F)cc1)Cc1c[nH]c2ccccc12	Peg3 promoter 61
NC(=O)C1CCN(C(=O)C2CCN(C(=O)Nc3ccccc3)CC2)CC1	none
COc1cc(C2C3=C(COC3=O)Oc3cc4c(cc32)OCO4)cc(OC)c1OC(C)=O (configuration not stated)	CF NFkB inh 66.7
Cc1ccc(S(=O)(=O)CC2CSc3nc4ccccc4n32)cc1 (configuration not stated)	Shn3 inh set2 90.2
CC12CCC(=O)C=C1CCC1C2C(O)CC2(C)C(c3csc(N)n3)CCC12 (configuration not stated)	Shn3 inh set2 86
Cc1ccc2nc(-c3ccc(NC(=S)NCC(C)(C)CN(C)C)cc3)sc2c1	Peg3 promoter 60.5
CCOC(=O)[C@]12CCCC=C1N(Cc1ccco1)C(=O)[C@H](CC(=O)N1CCN(C(=O)c3ccco3)CC1)C2	none (no result: Shn3 inh set2, MITF TRPM1 inh, KKLEB tox, Peg3 promoter, CF NFkB inh)
C[C@@]12C(C[C@H](O)[C@@]34C[C@@H](CCC13)[C@@H](CO)C4=O)[C@](C)(C(=O)O)CC[C@@H]2O (some centres not stated)	none (no result: MITF TRPM1 inh)
c1ccc(-c2cc(NCCN3CCCCC3)c3ccccc3n2)cc1	Peg3 promoter 101.2
COc1ccc(C2c3c(ncn(CCCO)c3=N)Oc3ccc4ccccc4c32)cc1 (configuration not stated)	Peg3 promoter 82.0
O=[N+]([O-])c1ccc(/C=N/n2cnc3ccccc32)s1	Shn3 inh set2 90, MITF TRPM1 inh 86
Nc1nc(=S)[nH]c2c1C1(CCCCC1)Cc1ccccc1-2	Shn3 inh set2 90
COc1ccccc1CNc1nc(NCc2ccccc2OC)c2sccc2n1	Shn3 inh set2 86.5, Peg3 promoter 58.3 (no result: MITF TRPM1 inh)
CC(C)Nc1nc(Nc2ccccc2Cl)c2sccc2n1	none (no result: MITF TRPM1 inh)
O=C(c1ccc(Cl)cc1Cl)N1CCOCC1	none
COC(=O)c1ccc(COC(=O)C(CCSC)NC(=O)COc2ccccc2)cc1 (configuration not stated)	none
COC(=O)C1=C(C)N(Cc2ccccc2)C(=O)N[C@H]1c1cccc(C(F)(F)F)c1	none (no result: MITF TRPM1 inh)
CC(=O)NC(c1cccs1)c1cc([N+](=O)[O-])c2cccnc2c1O (configuration not stated)	none
CCOC(=O)CON1C(=O)C(=O)N(OCC(=O)OCC)C2CCCCC21 (configuration not stated)	none
COc1ccc(-c2cc(=O)c3c(O)cc(O)cc3o2)cc1	CF NFkB inh 67.5
Clc1ccc2c(NCc3ccccc3)ccnc2c1	Shn3 inh set2 90
O=C(/C=C/c1ccc(N2CCCCC2)c([N+](=O)[O-])c1)c1ccc(S(=O)(=O)N2CCCC2)cc1	Peg3 promoter 55
COC(=O)c1cc(=O)n(Cc2cccs2)c(=Nc2ccccc2)s1	none
Cc1ccc(-n2[nH]c(=O)c3cccnc32)cc1	none
COC1(OC)C(/C=C/c2ccc(Cl)cc2)C(C#N)(C#N)C1(OC)OC (configuration not stated)	KKLEB tox -60, Peg3 promoter 63, CF NFkB inh 57
Cc1cc(C)n(-c2nc(NCCN(C)C)c3c4c(sc3n2)CCCC4)n1	MITF TRPM1 inh 66, Peg3 promoter 103
C#CCOCCOCCOCCNc1nc(N2CCN(C(=O)CCCCCCCCCCNC(=O)Cn3cc(CCCCCN)nn3)CC2)nc(N2CCN(C(=O)CCCCCCCCCCNC(=O)[C@H]([C@@H](C)CC)n3cc(CCCCN=C(N)N)nn3)CC2)n1	MITF TRPM1 inh 74.6
Cc1cc(N2CCCC2)c(F)cc1/C=C\[N+](=O)[O-]	Peg3 promoter 79.2
Cc1ccc(-c2nc(C(=O)NCC3CCCO3)cc3c2[nH]c2ccccc23)cc1 (configuration not stated)	Peg3 promoter 68.1
Nc1nc(Cl)nc2c1ncn2C1CC(O)C(CO)O1 (configuration not stated)	Shn3 inh set2 89.8
c1ccc(-c2nnnn2-c2ccccc2)cc1	none
CCOC(=O)c1sc(NC(=O)Nc2ccccc2)cc1C	KKLEB tox -51.3
Cc1scc(C(=O)N/N=C/c2ccco2)c1C	none
O=C(Nc1cccc(Cl)c1)c1ccc(S(=O)(=O)NCC2CCCO2)cc1 (configuration not stated)	none
Nc1nc(N)c2cc(CNc3ccc(Cl)c(Cl)c3)ccc2n1	Shn3 inh set2 inconclusive, Peg3 promoter 110.1 (no result: MITF TRPM1 inh)
NCCOc1ccc(C23CC4CC(CC(C4)C2)C3)cc1	Peg3 promoter 101
COCCCN=C1NN=C(c2cc(C)n(Cc3ccco3)c2C)CS1	none
C[C@@H]1C[C@H]2[C@@H]3CCC4=CC(=O)C=C[C@]4(C)[C@@]3(F)[C@@H](O)C[C@]2(C)[C@H]1C(=O)CO	CF NFkB inh 72
COc1ccc(C2NC(=S)N(c3ccccc3)C(C)=C2C(=O)Nc2ccccc2)cc1 (configuration not stated)	none
COc1cc(F)ccc1-c1csc(C(C)(O)c2ccccc2)n1 (configuration not stated)	none (no result: MITF TRPM1 inh)
Nc1nc(SCC(=O)c2c(N)n(Cc3ccccc3)c(=O)[nH]c2=O)n[nH]1	none
Nc1nc(Nc2ccc(Cl)cc2)nc2ccccc12	KKLEB tox -55
C#CCOCCOCCOCCNc1nc(N2CCN(C(=O)CCCCCCCCCCNC(=O)Cn3cc(CCCCCN)nn3)CC2)nc(N2CCN(C(=O)CCCCCCCCCCNC(=O)[C@@H](CCC(=O)O)n3cc(CCCCCN)nn3)CC2)n1	none
CC(=O)Nc1cc(-c2ccc(C(=O)N3CCOCC3)cc2)cn2c(-c3ccc(C(C)=O)cc3)cnc12	none (no result: MITF TRPM1 inh)
C=CCn1c(SCC(=O)Nc2sccc2C(N)=O)nc2ccc(Cl)cc2c1=O	Peg3 promoter 52
Cc1onc(-c2ccccc2)c1C(=O)OCC(=O)N(CC(C)C)c1c(N)n(Cc2ccccc2)c(=O)[nH]c1=O	none
COc1ccc(Nc2nc(N)c(C(=O)c3ccc(OC)cc3)s2)cc1	CF NFkB inh 53
C=CCn1c(SCC(=O)NC2CC2)nnc1C1CC1	none
Cc1ccc(C(=O)N/C(=C\c2ccc(-c3ccccc3[N+](=O)[O-])o2)C(=O)NCCCN(C)C)cc1	MITF TRPM1 inh 70
COCc1cc(=O)[nH]c(SCCS(=O)(=O)c2ccc(C)cc2)n1	none
Cn1nc(C(C)(C)C)cc1C(=O)N1CCCCC1c1cc(C(=O)Nc2ccc(F)c(Cl)c2)no1 (configuration not stated)	Shn3 inh set2 86 (no result: MITF TRPM1 inh)
c1ccc(N2[C@@H]3c4ccccc4C[C@H]2c2ccccc23)cc1	none (no result: Shn3 inh set2, MITF TRPM1 inh, KKLEB tox, Peg3 promoter, CF NFkB inh)
Cc1c(CC(=O)N[C@@H](CCCNC(N)=O)C(=O)O)c(=O)oc2cc3oc4c(c3cc12)CCCC4	none
COC(=O)C1=C(C)N(Cc2ccccc2)C(=NCCc2cccnc2)N[C@H]1c1ccc(Br)cc1	MITF TRPM1 inh 78.0, Peg3 promoter 93.8
CN[C@@H]1CC[C@H](c2ccc(Cl)c(Cl)c2)c2ccccc21	Peg3 promoter 91 (no result: KKLEB tox)
COc1ccccc1NCC(O)COc1ccc(C(C)(C)C)cc1 (configuration not stated)	none
O=C(N1CCN(c2ccccn2)CC1)C(Cl)(Cl)Cl	none
